Results as given in PubChem BioAssay (Tox21).
Records with an inconclusive call do not appear. A call without a number means that no potency is given here. The source made the active and inactive calls. The call rests on the fitted dose curve.

Test: p53 small molecule agonists, cell-based qHTS assay with rat liver microsomes: qHTS cell viability counter screen (AID 1963580); further: nearly all actives have a fitted effect of over 45% in size
Conditions: p53RE-bla HCT-116 + rat microsomes, ATP viability, 16 h; series mostly up to 66 µM
Excerpt: National Center for Advancing Translational Sciences [NCATS]
Division of Preclinical Innovation [DPI]
U.S. Environmental Protection Agency [EPA]
National Institutes of Environmental Health Sciences [NIEHS]
National Toxicology Program [NTP]
U.S. Food and Drug Administration [FDA]
p53, a tumor suppressor protein, is activated following cellular insult, including DNA damage and other cellular stresses. The activation of p53 regulates cell fate by inducing DNA repair, cell cycle arrest, apoptosis, or cellular senescence. The activation of p53, therefore, is a good indicator of DNA damage and other cellular stresses. The CellSensor p53RE-bla HCT-116 cell line contains a stably integrated beta-lactamase reporter gene under control of the p53 response elements. The activation of the reporter gene under culture conditions can be detected by fluorescence intensity. This cell line was used to screen the Tox21 10K compound library in the condition of presence of rat liver microsomes and to identify agonists that activate the p53 signaling pathway after in vitro metabolic activation (Ooka et al., Archive of Toxicology 96:1975-1987, 2022). The cytotoxicity of the Tox21 compound library against the p53 RE-bla HCT-116 cell line was tested in parallel by measuring the intra cellular ATP content in the same wells.
Tox21 Assay Protocol Summary:
The p53RE-bla cells were dispensed at 4,000cells/3ul/well in 1536-well black-clear bottom plates. After the assay plates were incubated at 37 C, 5% CO2 incubator for 5 hours, 23 nL of compounds dissolved in DMSO, positive controls or DMSO only was transferred to the assay plate. Following compound addition, 3 uL of rat liver microsomes (Molecular Toxicology, Boone, NC) at final concentration of 0.5 mg/mL and 1uL of B-Nicotinamide adenine dinucleotide 2'-phosphate (NADPH) at final concentration of 0.5 mg/mL were transferred to the assay plate. The plates were incubated at 37 C for 16 hours. 1 uL of LiveBLAzer detection mixture was added to each well and the plates were incubated at room temperature in the dark for 2 h. Fluorescence intensity at 460 and 530 nm emission and 405 nm excitation were measured by an Envision plate reader. For cell viability readout that measures cytotoxicity, 4 ul/well of CellTiter-Glo reagent was added into the assay plates using a Flying Reagent Dispenser. After 30 min incubation at room temperature, the luminescence intensity in the plates was measured using a ViewLux plate reader.

**Q.** For `N=C(N)N1CCc2ccccc2C1`, which activity change, negative = cytotoxicity is on record?
**A.** 0.465% [at 5.99 µM] (inactive)

**Q.** With `COc1cc2ncnc(Nc3cccc(Cl)c3)c2cc1OC` as the molecule, how does the activity change, negative = cytotoxicity read?
**A.** -3.32% [at 13.5 µM] (inactive)

**Q.** For `CCCN(C1CCN(C(=O)C2CCNCC2)CC1)[C@@H]1CCc2ccc(OC)cc2C1`, which Potency is on record?
**A.** inactive

**Q.** For `OC/C(Br)=C(\Br)CO`, which Potency is on record?
**A.** inactive

**Q.** For `O=c1c2ccccc2oc2ccccc12`, which Potency is on record?
**A.** inactive

**Q.** Which Potency does the source give for `O=C=Nc1ccc(Cl)c(Cl)c1` here?
**A.** inactive

**Q.** Which Potency does the source give for `CO[C@H]1C=CO[C@@]2(C)Oc3c(C)c(O)c4c(O)c(c5c(c4c3C2=O)=NC2(CCN(CC(C)C)CC2)N=5)NC(=O)/C(C)=C\C=C/[C@H](C)[C@H](O)[C@@H](C)[C@@H](O)[C@@H](C)[C@H](OC(C)=O)[C@@H]1C` here?
**A.** inactive

**Q.** Which Potency does the source give for `COC(=O)C1=C(C)NC(COC(N)=O)=C(C(=O)OC(C)C)C1c1cccc(Cl)c1Cl` (stereo not given) here?
**A.** inactive

**Q.** For `CC(C)C1CCC(C(=O)N[C@H](Cc2ccccc2)C(=O)O)CC1` (stereo not given in full), which Potency is on record?
**A.** inactive

**Q.** With `CCC(C)n1ncn(-c2ccc(N3CCN(c4ccc(OC[C@H]5CO[C@](Cn6cncn6)(c6ccc(Cl)cc6Cl)O5)cc4)CC3)cc2)c1=O` (stereo not given in full) as the molecule, how does the Potency read?
**A.** inactive

**Q.** For `O=C(c1ccccc1)C1CCC1`, which Potency is on record?
**A.** inactive

**Q.** Which Potency does the source give for `CC(=O)OC(C)OC(=O)C(C)c1ccc(-c2ccccc2)c(F)c1` (stereo not given) here?
**A.** inactive

**Q.** For `NCCc1cnc[nH]1`, which Potency is on record?
**A.** inactive

**Q.** With `CCCCCCCOC(=O)CCC` as the molecule, how does the Potency read?
**A.** inactive

**Q.** With `CC1(C)O[C@@H]2C[C@H]3[C@@H]4CCC5=CC(=O)CC[C@]5(C)[C@@]4(F)[C@@H](O)C[C@]3(C)[C@]2(C(=O)CCl)O1` as the molecule, how does the Potency read?
**A.** inactive

**Q.** With `c1ccc2sc(SN3CCOCC3)nc2c1` as the molecule, how does the Potency read?
**A.** inactive

**Q.** For `CCCCCC[C@@H](O)C/C=C\CCCCCCCC(=O)O`, which Potency is on record?
**A.** inactive

**Q.** For `CCCC(=O)OC[C@@H](OC(=O)CCC)[C@@H](OC(=O)CCC)[C@H](Cn1c2nc(=O)[nH]c(=O)c-2nc2cc(C)c(C)cc21)OC(=O)CCC`, which Potency is on record?
**A.** inactive

**Q.** Which Potency does the source give for `Cc1c(-c2cccnc2)c2ccccc2n1CCCCC(=O)O` here?
**A.** inactive

**Q.** With `Clc1ccc(C(Cn2ccnc2)OCc2ccc(Sc3ccccc3)cc2)c(Cl)c1` (stereo not given) as the molecule, how does the Potency read?
**A.** inactive

**Q.** For `C=Cc1ccc(C=C)cc1`, which Potency is on record?
**A.** inactive

**Q.** Which Potency does the source give for `CC(C(=O)O)c1ccc(C(=O)c2cccs2)cc1` (stereo not given) here?
**A.** inactive

**Q.** Which Potency does the source give for `O=S(=O)(O)c1cc(Cl)c(Cl)cc1Cl` here?
**A.** inactive

**Q.** Which Potency does the source give for `O=CC=C(c1ccccc1)c1ccccc1` here?
**A.** inactive

**Q.** For `Cc1cc2c(cc1C(F)(F)F)N(C(=O)Nc1ccc(Oc3cccnc3C)nc1)CC2`, which Potency is on record?
**A.** inactive

**Q.** With `Cc1oc2c(NC(=O)c3c(Cl)cccc3Cl)cccc2c1C(C)(C)O` as the molecule, how does the Potency read?
**A.** inactive

**Q.** With `N#CSCSc1nc2ccccc2s1` as the molecule, how does the Potency read?
**A.** inactive

**Q.** Which Potency does the source give for `CNS(=O)(=O)c1cc(C(=O)N2CCC(CCN3C4CCC3CC(n3c(C)nc5ccccc53)C4)(c3cccc(F)c3)CC2)c(Cl)cc1F` (stereo not given) here?
**A.** inactive

**Q.** For `O=[N+]([O-])c1ccc(O)cc1`, which Potency is on record?
**A.** inactive

**Q.** With `COCC(=O)O[C@]1(CCN(C)CCCc2nc3ccccc3[nH]2)CCc2cc(F)ccc2[C@@H]1C(C)C` as the molecule, how does the Potency read?
**A.** inactive

**Q.** With `O=C1OC(=O)c2c(Br)c(Br)c(Br)c(Br)c21` as the molecule, how does the Potency read?
**A.** inactive

**Q.** With `NCCc1ccn[nH]1` as the molecule, how does the Potency read?
**A.** inactive

**Q.** Which Potency does the source give for `Cc1c[nH]c(=O)[nH]c1=O` here?
**A.** inactive

**Q.** For `CN(C)C(=O)Nc1ccccc1`, which Potency is on record?
**A.** inactive

**Q.** For `CCCCCCCC/C=C\CCCCCCCC(=O)OCCO`, which Potency is on record?
**A.** inactive

**Q.** Which Potency does the source give for `Cc1c(C(=O)O)c(O)cc2c1C(=O)c1c(O)c([C@@H]3O[C@H](CO)[C@@H](O)[C@H](O)[C@H]3O)c(O)c(O)c1C2=O` here?
**A.** inactive

**Q.** For `C/C=C/C(=O)C1=C(C)CCCC1(C)C`, which Potency is on record?
**A.** inactive

**Q.** With `C=Cc1ccc(OC(C)=O)cc1` as the molecule, how does the Potency read?
**A.** inactive

**Q.** For `Cc1ccc(O)c(C(=O)c2ccccc2)c1`, which Potency is on record?
**A.** inactive

**Q.** For `Cc1cc(C(C#N)c2ccc(Cl)cc2)c(Cl)cc1NC(=O)c1cc(I)cc(I)c1O` (stereo not given), which Potency is on record?
**A.** inactive
